TsaE inh – qHTS Assay for Inhibitors of YjeE; tRNA threonylcarbamoyladenosine biosynthesis protein TsaE (Escherichia coli (strain …; Potency, µM; 0.05% of 71,000 active; purified YjeE enzyme, qHTS inhibition assay
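Fluorescence polarization of a BODIPY Texas Red–ADP probe (2 uM) bound to purified YjeE (10 uM) was read after 15 min room-temperature incubation with compounds. Loss of polarization marks inhibitors; ADP serves as titrated control.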
Pol III holo inh – qHTS Assay for Inhibitors of DNA Polymerase III Holoenzyme System | reconstituted DNA polymerase III holoenzyme replication, biochemical | Potency, µM (top dose mostly 57.1 µM), for inactives: top-dose activity change, negative = inhibition | 0.25% of 71,000 active | AID 603, 2007; note: potency is the fitted concentration of half-maximal effect; % is set by controls: 0 for no effect and ±100 for the full control effect
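Reconstituted *E. coli* holoenzyme (0.35 nM Pol III, 1 nM beta, 154 nM SSB, 2 nM primase) was preincubated with compound for 15 min at RT. Synthesis on 1.4 nM ssM13Gori ran 35 min, then was stopped with PicoGreen/EDTA and read as dsDNA fluorescence.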
BRCT inh green – qHTS Assay for Inhibitors of BRCT-Phosphoprotein Interaction (Green Fluorophore). Potency, µM (doses to about 76.9 µM), for the others: at the top dose activity change, negative = inhibition, usual class: inhibitors. Breast cancer type 1 susceptibility protein (Homo sapiens), P38398. BRCA1 BRCT-phosphopeptide binding, green fluorescence polarization. AID 875, 2007. 0.05% of 75,000 active;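 note: potency is the fitted concentration of half-maximal effect; plate controls were peptide without protein for full effect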
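Fluorescence polarization: His-tagged BRCT (~35 kDa BRCA1 C-terminus, 250 nM) bound to 100 nM fluorescein-labeled phosphorylated 10-aa BACH1 peptide, pH 7.3 phosphate buffer with DTT and Tween 20. Compounds incubated 12 min at room temperature; inhibition read as lowered polarization.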
TSHR agonist – qHTS Assay for Agonists of the Thyroid Stimulating Hormone Receptor. Thyrotropin receptor (Homo sapiens), P16473. 0.48% of 73,000 active. Potency, µM (highest dose often 57.1 µM), without a hit: at the top dose activation, hits mostly activators. HEK293-CNG-TSHR cells (CNG channel as cAMP sensor), membrane potential dye, cAMP; active = well fitted activation curve with a large enough effect in the main read-out, with a control signal flat, not every such curve was filed as active; inconclusive = small, poorly fitted or top-dose-only effect, or a change in a side signal; inactive = no such curve, though single readings can be large or run the other way; % of control where 0% means no effect;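 note: the control signal comes from parental cells without the receptor; potency is the fitted concentration of half-maximal effect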
Target sequence (P16473 whole entry, looked up): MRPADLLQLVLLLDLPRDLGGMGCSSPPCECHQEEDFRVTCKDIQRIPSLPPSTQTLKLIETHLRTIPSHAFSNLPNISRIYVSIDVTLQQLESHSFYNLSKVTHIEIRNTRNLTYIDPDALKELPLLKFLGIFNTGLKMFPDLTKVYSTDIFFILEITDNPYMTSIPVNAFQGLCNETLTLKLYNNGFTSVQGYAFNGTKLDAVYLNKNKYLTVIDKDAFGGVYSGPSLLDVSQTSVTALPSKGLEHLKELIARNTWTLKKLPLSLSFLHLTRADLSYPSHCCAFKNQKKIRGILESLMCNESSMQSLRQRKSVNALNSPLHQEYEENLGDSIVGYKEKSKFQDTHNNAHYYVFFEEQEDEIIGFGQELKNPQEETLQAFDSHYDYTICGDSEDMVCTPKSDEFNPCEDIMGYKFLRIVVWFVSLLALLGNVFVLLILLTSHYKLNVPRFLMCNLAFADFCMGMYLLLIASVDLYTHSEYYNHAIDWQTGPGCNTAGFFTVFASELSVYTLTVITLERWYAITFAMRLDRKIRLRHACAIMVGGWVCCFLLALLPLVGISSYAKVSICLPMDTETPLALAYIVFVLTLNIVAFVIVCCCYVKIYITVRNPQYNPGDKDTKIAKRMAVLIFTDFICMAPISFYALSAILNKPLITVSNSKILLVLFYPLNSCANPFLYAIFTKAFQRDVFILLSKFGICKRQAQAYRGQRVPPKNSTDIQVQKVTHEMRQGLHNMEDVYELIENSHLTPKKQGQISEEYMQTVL
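HEK 293 cells stably expressing TSHR and a modified CNG channel, with CNG-only parental cells as counterscreen, were preloaded 60 min at room temperature with membrane potential dye containing 100 uM RO 20-1724. Compound exposure was 30 min, and depolarization was read as fluorescence at 590 nm.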
BRCT inh red – qHTS Assay for Inhibitors of BRCT-Phosphoprotein Interaction (Red Fluorophore). Breast cancer type 1 susceptibility protein (Homo sapiens), P38398. BRCT-phosphopeptide binding, red fluorescence polarization. Potency, µM (doses to about 76.9 µM), for inactives: at the highest dose activity change, negative = inhibition, actives largely listed as inhibitors. 0.03% of 75,000 active; note: % is set by controls: 0 for no effect and ±100 for the full control effect
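Rhodamine-labelled pBACH1 10-mer (100 nM) bound to BRCT domain (100 nM) at pH 7.3; compounds incubated 12 min room temperature, polarization read. Free peptide defines full inhibition; unlabelled decapeptide titrated as control.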
HEK293 cAMP ctrl – qHTS Assay for Agonists of the Thyroid Stimulating Hormone Receptor: Activators of Intracellular cAMP Concentrations in Parental HEK 293 | parental HEK293 CNG cAMP sensor, membrane potential fluorescence | Potency, µM (doses to about 57.1 µM), for the others: at the highest dose activation, usual class: activators | 2.5% of 73,000 active; note: potency is the fitted concentration of half-maximal effect; % of control where 0% means no effect; nearly all actives have a fitted effect of over 55% in size
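Counterscreen for endogenous-receptor signalling: CNG-channel HEK 293 cells report cAMP rise by membrane depolarization. After 60 min dye equilibration with 100 uM RO 20-1724, compounds incubated 30 min before bottom-read fluorescence at 590 nm.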
HEK293 cAMP cnt – Confirmation Concentration-Response Assay for Agonists of the Thyroid Stimulating Hormone Receptor: Activators of Intracellular cAMP Concentrations in Parental HEK 293 | shares compounds with TSHR agonist | parental HEK293 CNG biosensor, cAMP membrane potential fluorescence | activity change, negative = inhibition, % at 32.9 µM | 150 tested, under 10 active
Numbers without * were called inactive; i = inactive; ? = inconclusive; / = not tested or not shown; [ ] = another dose, or the depositor's remark. Sampled rows, rich in hits. Any-hit rate of the full collection: about 3.2%. Unless noted, calls come from the whole dose curve; as a rule, active = well fitted curve in the direction sought with a large enough effect; inconclusive = small, poorly fitted or top-dose-only effect, or another doubt; inactive = no such curve, though single readings can be large; an effect the other way counts as inactive or inconclusive.

SMILES	TsaE inh	Pol III holo inh	BRCT inh green	TSHR agonist	BRCT inh red	HEK293 cAMP ctrl	HEK293 cAMP cnt
CCOc1ccc(N(CC(=O)Nc2ccc(C)cc2)S(=O)(=O)c2c(C)noc2C)cc1	i	-4%	-3%	3%	0%	3%	5[25.6 µM]
CN1CCc2c(cc(O)c(O)c2Cl)[C@H](c2cccc(Cl)c2)C1	i	-3%	-2%	?	-3%	?	/
CC1(c2ccccn2)Nc2ccccc2-c2nc3ccccc3n21 (configuration not stated)	i	-7%	1%	16µM*	-1%	11%	15
COCCNC(=O)C(c1ccc(C)o1)N(C(=O)c1snc(C(N)=O)c1N)c1ccc(C)cc1 (configuration not stated)	i	0%	6%	32µM*	-2%	9%	12
COCCn1c(=O)c(-c2ccc(Cl)cc2)nc2cnc(N3CCOCC3)nc21	i	-7%	-1%	-3%	0%	14%	/
O=C(c1cnccn1)N1CCC2(CCCN(c3cccc(-c4ccccc4)c3)C2)CC1	i	8%	7%	?	2%	?	/
CCCCCCC#CC1C=CC(Oc2ccc(C=O)cc2)C(CO)O1 (configuration not stated)	/	/	-2%[15.4 µM]	4%[11.4 µM]	1%[15.4 µM]	1%[11.4 µM]	/
COc1ccc(F)cc1S(=O)(=O)n1cc(C)nc1-c1ccccc1	i	-3%	-4%	7%	1%	4%	-53[25.6 µM]
CC(c1ccco1)N(C(=O)c1ccc(Cl)s1)c1ccccn1 (configuration not stated)	i	5%	1%	?	0%	?	9
Cc1cc(-n2c(C)cc(C(=O)CSc3nnnn3-c3ccc(Cl)cc3)c2C)no1	i	-2%	-1%	/	0%	12%	14
CC(C)=C1C(=O)C(c2ccccc2)=C2CN3C(=O)N(CCc4ccccc4)C(=O)[C@]3(C)[C@H]21	i	-19%	1%	?	-1%	?	/
CCOc1ccc(N(CC(=O)NC(C)(C)C)S(=O)(=O)c2c(C)noc2C)cc1	i	0%	-1%	12%	-2%	18%	7[25.6 µM]
O=C(COC(=O)C1c2ccccc2Oc2ccccc21)Nc1ccc2c(c1)OCO2	i	-5%	0%	25µM*	-2%	2%	9
O=S1(=O)N=C(Oc2ccccc2)c2ccccc21	i	4%	1%	0%	2%	9%	-7[25.6 µM]
COc1ccc(C(=O)N2CCC3(CCCN(Cc4ccccc4OC)C3)CC2)cc1	i	2%	-2%	27%	1%	20%	/
COCCn1c(SCC(=O)c2ccc(CNC(C)=O)o2)nc2ccccc2c1=O	i	-5%	0%	?	-1%	?	/
CNC(=O)[C@H]1O[C@H](n2cnc3c(NCc4cccc(I)c4)ncnc32)[C@@H](O)[C@@H]1O	i	-1%	0%	27%	2%	1%	/
Cc1ccc(C)c(Cn2c(C(C)O)nc3ccccc32)c1 (configuration not stated)	i	-3%	-1%	4µM*	0%	18%	-3
Cn1cc(-c2nc3cncnc3n(CCN)c2=O)c2ccccc21	i	-10%	-1%	-8%	-1%	-16%	/
Cc1ccccc1-n1nc(C)c2cc(C(=O)N3CCN(S(=O)(=O)c4ccc(F)cc4)CC3)sc21	i	-1%	1%	16µM*	-1%	10%	-1
Nc1nnc(SCC(=O)NCc2ccc3c(c2)OCO3)s1	i	1%	-2%	-8%	-1%	-6%	/

Screening results (PubChem)
